Assay results: PubChem BioAssay (Tox21)
Records with an inconclusive call do not appear. A call without a number means that no potency is given here. Activity calls are given as the source filed them. Calls come from the whole dose curve; as a rule, active = well fitted activation curve with a large enough effect in the repeat runs; inconclusive = weak or mixed curves; inactive = no such curve, though single readings can be large or run the other way.

Each compound was assayed against Nuclear receptor subfamily 1 group I member 2 (Homo sapiens) (UniProt O75469) (assay: Human pregnane X receptor (PXR) small molecule agonists, qHTS assay (AID 1346982; note: nearly all actives have a fitted effect of over 35% in size)). Conditions: PXR-Luc HepG2, CYP3A4 luciferase reporter, 24 h; series mostly up to 92.4 µM.
Outline: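 Compound-induced hPXR transactivation of a CYP3A4 luciferase reporter was scored in HepG2 PXR-Luc cells over 24 hr at 37 C, 5% CO2, by luminescence.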
Potency is the fitted concentration of half-maximal effect.

Nuclear receptor subfamily 1 group I member 2 (Homo sapiens), sequence (O75469 whole entry, looked up): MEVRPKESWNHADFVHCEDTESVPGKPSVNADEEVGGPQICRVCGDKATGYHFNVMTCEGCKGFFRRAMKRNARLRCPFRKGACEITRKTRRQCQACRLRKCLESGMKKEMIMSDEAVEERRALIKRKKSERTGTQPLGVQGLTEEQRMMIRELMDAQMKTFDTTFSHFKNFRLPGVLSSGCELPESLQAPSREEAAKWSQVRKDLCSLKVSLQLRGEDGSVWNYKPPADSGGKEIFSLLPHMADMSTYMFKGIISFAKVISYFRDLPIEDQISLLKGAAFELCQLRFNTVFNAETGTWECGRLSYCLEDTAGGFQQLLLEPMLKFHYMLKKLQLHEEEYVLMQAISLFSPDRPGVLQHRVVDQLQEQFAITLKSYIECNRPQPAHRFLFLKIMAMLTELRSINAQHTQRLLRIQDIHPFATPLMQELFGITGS

SMILES	Potency
COc1cc(CNC(=O)CCCC/C=C/C(C)C)ccc1O	33.5 µM (active)
O=C(O)c1ccccc1-n1cc(C(=O)O)c(=O)c2cc(Nc3c(F)cc(F)cc3Cl)c(Cl)cc21	inactive
O=C(Nc1ccccc1)c1cc([N+](=O)[O-])ccc1Cl	61.1 µM (active)
O=c1[nH][nH]c2ccccc12	inactive
C=C(C)C(=O)OCCCCCCCCCCOC(=O)C(=C)C	inactive
Cc1ccc(S(=O)(=O)NC(=O)NC2CCCC2)cc1	inactive
O=C(N[C@@H](Cc1ccccc1)[C@@H](O)C(=O)N1C[C@@H](O)[C@@H](O)C1)c1cc2cc(Cl)ccc2[nH]1	inactive
CCCCCCCCOCCCN	inactive
CC(C)Oc1ccccc1O	inactive
CCCN(C1CCN(C(=O)C2CCNCC2)CC1)[C@@H]1CCc2ccc(OC)cc2C1	inactive
CCCc1ccc(OC)cc1	inactive
CCOc1cc(OCC)c(C(C)=O)cc1OCC	26.8 µM (active)
O=C(O)c1cc(C(=O)O)c(C(=O)O)cc1C(=O)O	inactive
Cc1cc(C)c(C)c(O)c1	inactive
FC(F)(Cl)C(F)(Cl)Cl	inactive
CCc1ccc2c(c1)C(=O)c1ccccc1C2=O	21.7 µM (active)
Cc1c(-c2cccnc2)c2ccccc2n1CCCCC(=O)O	inactive
C=CCCC	inactive
CCC(C)C1N=C(C)C(C)S1 (centres undefined)	34.4 µM (active)
CCCCCCC/C=C/C=O	inactive
Clc1ccccc1-c1nc(-c2ccncc2)no1	5.31 µM (active)
C=CC(=O)NC(C)(C)C	inactive
CC(C)CC(C)(C)C	inactive
COc1ccc(/C=C/c2cc(OC)cc(=O)o2)cc1	8.84 µM (active)
